HT1080 IDH1KD tx = qHTS for induction of synthetic lethality in tumor cells producing 2HG: qHTS for the HT-1080-IDH1KD cell line. HT-1080 IDH1 knockdown viability, ATP luminescence, 48 h. Potency, µM (highest dose often 46.1 µM), inactives show at the highest dose activity, negative = toxicity, actives largely listed as cytotoxic. 360,000 tested, 2% active;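 note: potency is the fitted concentration of half-maximal effect; 0% = DMSO wells and -100% = cell-free medium wells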
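Assay cells: HT-1080 with IDH1 knockdown, 750 per well, RPMI/5% FBS. Exposure: 48 h at 37 °C following 2 h pre-incubation. Read: CellTiter-Glo luminescence; fitted concentration-response, curve class assigned.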
HT1080-NT tox = qHTS for induction of synthetic lethality in tumor cells producing 2HG: qHTS for the HT-1080-NT fibrosarcoma cell line; Potency, µM (doses to about 46.1 µM), without a hit: at the highest dose activity, negative = less viability, most hits filed as cytotoxic; 360,000 tested, 1.6% active; HT-1080-NT fibrosarcoma viability, CellTiter-Glo ATP luminescence, 48 h; AID 686970, 2013;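 note: NT is the 2HG producing partner of a matched IDH1 knockdown line; potency is the fitted concentration of half-maximal effect; 0% = DMSO-treated cells and -100% = media-only wells without cells; nearly all actives have a fitted effect of over 55% in size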
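750 cells/well, RPMI + 5% FBS; 2 h settle, compound pin-transfer, 48 h at 37 degrees C. CellTiter-Glo 10 min RT, luminescence. Normalized to DMSO and media-only wells.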
IL-1B inflam inh = qHTS for Inhibitors of Inflammasome Signaling: IL-1-beta AlphaLISA Primary Screen. THP-1 LPS/ATP IL-1B secretion, AlphaLISA, 16 h; hits give low values. activity change, % at 57.5 µM. 360,000 tested, 4.7% active. AID 743279, 2014; in the data active = activity change below about -50%; inconclusive = mostly about -30% to -49%
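THP-1 cells pretreated 1 hr with compounds (up to 57.5 uM final), then stimulated with LPS (250 ng/mL final) plus ATP (1.25 mM final); secreted IL-1B measured by AlphaLISA after 16 hr, decreased signal indicating inhibition.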
TDP1 cell CPT = qHTS for Inhibitors of human tyrosyl-DNA phosphodiesterase 1 (TDP1): qHTS in cells in presence of CPT. 420,000 tested, 12% active. chicken DT40 Tdp1-/-;hTDP1 cells + 20 nM CPT, ATP luminescence, 48 h. AID 686979, 2013. Potency, µM (top dose mostly 46.2 µM), for inactives: at the highest dose activity change, negative = growth inhibition, actives largely listed as inhibitors; note: potency is the fitted concentration of half-maximal effect; nearly all actives have a fitted effect of over 55% in size
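Cell growth measured by CellTiter-Glo luminescence after a minimum 48 h, 37 C compound exposure with 20 nM CPT in Tdp1-knockout DT40 cells stably expressing hTDP1, seeded 400/well; qHTS titration format.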
uPA generation = qHTS for Inhibitors of Cell Surface uPA Generation | cell surface uPA generation assay, qHTS | Potency, µM (series often up to 38.3 µM), for inactives: top-dose activity change, negative = inhibition, usual class: inhibitors | 330,000 tested, 0.31% active | AID 540303, 2011; active = well fitted inhibition curve with a large enough effect; inconclusive = small, poorly fitted or top-dose-only effect; inactive = no such curve, though single readings can be large or run the other way; tested in mouse RAW 264.7 cells; note: potency is the fitted concentration of half-maximal effect; nearly all actives have a fitted effect of over 55% in size
TDP1 cell noCPT = qHTS for Inhibitors of human tyrosyl-DNA phosphodiesterase 1 (TDP1): qHTS in cells in absence of CPT; DT40 Tdp1-/- hTDP1 cells, no CPT, ATP luminescence, 48 h; Potency, µM (highest dose often 46.2 µM), without a hit: top-dose activity change, negative = growth inhibition, most hits filed as inhibitors; 420,000 tested, 15% active; AID 686978, 2013; note: potency is the fitted concentration of half-maximal effect; nearly all actives have a fitted effect of over 55% in size
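Camptothecin absent (DMSO only). Human TDP1-complemented DT40 knockout cells, 400 cells/well, 37 °C for minimum 48 hr; ATP measured via CellTiter-Glo, 30 min dark incubation, luminescence.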
Active calls of the source: *; ? = inconclusive; · = no result given; ! = not confirmed by another sample. Shown are actives, neighbours in structure and some others; about 19% of the full set was active somewhere. Unless noted, calls come from the whole dose curve; as a rule, active = well fitted curve in the direction sought with a large enough effect; inconclusive = small, poorly fitted or top-dose-only effect, or another doubt; inactive = no such curve, though single readings can be large; an effect the other way counts as inactive or inconclusive. Unless noted, % is set by controls: 0 for no effect and ±100 for the full control effect.

SMILES | HT1080 IDH1KD tx | HT1080-NT tox | IL-1B inflam inh | TDP1 cell CPT | uPA generation | TDP1 cell noCPT
Cc1nc2ccccc2c(=O)n1-c1ccc(NC(=O)c2ccccc2[N+](=O)[O-])cc1 | · | · | · | ? | · | 23µM*
CC1CCC(C(O)(C(=O)c2ccccc2)c2ccccc2)C(=O)C1 (stereo not drawn) | ? | -26% | -10 | ? | · | ?
CCC(C)Nc1nc2c(c(=O)[nH]c(=O)n2C)n1CCOc1ccccc1 (stereo not drawn) | -11% | -15% | 0 | 21µM* | 1% | ?
OC(CNCc1ccccn1)c1ccccc1 (stereo not drawn) | 1% | 10% | 15 | -8% | -3% | ?
CN(CC(=O)Nc1ccccc1C(F)(F)F)C(=O)c1cccc(-n2cccc2)c1 | 1% | -7% | -5 | -29% | 9% | ?
CCOC(=O)N1CCC(NC(=O)CSCc2cnn(-c3ccccc3)c2-n2cccc2)CC1 | 2% | 1% | -15 | ? | 10% | ?
Cc1cccc2cc(/C=N/NC(=O)c3ccccc3O)c(Cl)nc12 | -21% | 0% | 11 | 18µM* | 0% | ?
Cc1ccc(Cn2nnc3c(=O)[nH]c(C4CCN(S(=O)(=O)c5ccc(F)cc5)CC4)nc32)cc1 | ? | -22% | 3 | -29% | · | -23%
COc1cccc(CN(C)C(=O)C(CCSC)NS(=O)(=O)c2ccc3c(c2)OCCO3)c1OC (stereo not drawn) | -16% | ? | -1 | 16µM* | -3% | 13µM*
CCOc1ccc(N(C)S(=O)(=O)c2ccc3[nH]cc(C(=O)NCC4CCCO4)c(=O)c3c2)cc1 (stereo not drawn) | 3% | 7% | -2 | ? | 4% | ?
COc1ccc(NC(=O)C2CC23CCN(Cc2cccc4ncccc24)CC3)cc1Cl (stereo not drawn) | · | · | · | -29% | · | ?
Cn1c(SCc2nc3ccccc3[nH]2)nnc1-c1cnccn1 | 6% | 10% | 2 | -1% | 3% | 1%
C[C@H](CO)N1C[C@H](C)[C@@H](CN(C)C(=O)Nc2ccc(C(F)(F)F)cc2)Oc2ccc(NC(=O)Cc3ccccc3)cc2C1=O | -2% | -1% | -22 | ? | -14% | -12%
O=S1(=O)c2ccccc2N(Cc2ccccc2)c2ccccc21 | · | · | · | -1% | · | -6%
S=c1[nH]nc(-c2ccccn2)n1/N=C/c1ccc(-c2ccccc2Br)o1 | ? | 5% | 0 | -9% | -4% | -3%
Cc1ccc(-n2ncc(C(=O)NCc3cccs3)c2C2CCN(C(=O)OC(C)(C)C)CC2)cc1C | · | · | · | 16µM* | · | 16µM*
CCOc1ccccc1C(=O)Nc1cc2c(cc1N1CCCC1)n(CC)c(=O)n2CC | -25% | -3% | -10 | 4.6µM* | -11% | 4.6µM*
O=C(N[C@H](CO)[C@H](O)c1ccc([N+](=O)[O-])cc1)C(Cl)Cl | 10% | 4% | 4 | 7.5µM*! | 0% | 11µM*
CCCn1nc(NS(=O)(=O)c2cccc3nonc23)c2cc3cc(C)ccc3nc21 | -1% | -9% | -87* | -10% | -13% | -7%
Cc1cc(-c2ccc(C)c(S(=O)(=O)NCC3CCN(Cc4ccccc4F)CC3)c2)on1 | -23% | ? | ? | 18µM* | -12% | 23µM*
O=C(CCCCn1c(=O)c2ccccc2n(CC(=O)Nc2cccc(F)c2)c1=O)NCCc1ccccc1 | · | · | · | -11% | · | -20%
Cc1ccc(C(=O)/C=C/c2ccccc2)o1 | -8% | -2% | ? | ? | -3% | 15µM*
CCOc1ccc2nc(NC(=O)c3ccoc3C)sc2c1 | 3.7µM* | 2.3µM* | ? | 9.2µM* | -10% | 8.2µM*
CCc1nnc(NC(=O)CCC(=O)NC2CCCCCCC2)s1 | 3% | 0% | 13 | -2% | 6% | 2%
COc1cccc(/C=N/NC(=O)c2cc(-c3cccn3C)n[nH]2)c1O | ? | -17% | 80 | 5.8µM* | -10% | 6.5µM*
SMILES | HT1080 IDH1KD tx | HT1080-NT tox | IL-1B inflam inh | TDP1 cell CPT | uPA generation | TDP1 cell noCPT
O=C(COC(=O)C1COc2ccccc2O1)c1ccccc1 (stereo not drawn) | -8% | 12% | 18 | -6% | · | 4%
CN1CCN(c2nc(C(N)=O)cc(-c3ccccc3)n2)CC1 | 0% | 4% | -57* | -5% | 3% | -23%
O=C(NC1CCCC1)c1nc(-c2ccco2)oc1-c1ccccc1 | -9% | 0% | -4 | ? | · | ?
COCCNC(=O)c1ccc(NC(=O)N2CCCCc3ccccc32)cc1 | · | · | · | -5% | · | -10%
CN1CCC2(CC1)N=C(c1ccc(F)cc1)C(=S)N2C(=O)c1ccc(C(C)(C)C)cc1 | ? | ? | ? | 7.3µM* | -2% | 5.8µM*
Cc1ccc(-n2ncc3c(SCc4ccccn4)ncnc32)c(C)c1 | ? | ? | -69* | ? | -10% | 16µM*
CCN1CCN(C(=O)C(Cc2ccccc2)NC(=O)c2ccc(Cl)c(S(=O)(=O)N(C)C)c2)CC1 (stereo not drawn) | -1% | 0% | 0 | ? | ? | ?

From PubChem BioAssay
